# According to the supplement of paper PMC10849652:
# The full data set covers some 8,800 targets. This sample favours those with a hit. About 0.5% of all pairs of compound and target were hits. Unmarked numbers belong to inactive results.
# Key:
# Experiment in all cases: log2 fold change, soluble protein after heating vs DMSO (PISA); higher = thermal stabilisation; K562 lysate, 10 uM; active = over 0.2 and 3.5 SD of the protein, either way, in both replicates (recomputed)
# [1] = compound: C1=CC=C(C=C1)[C@H](COC2=CC3=C(C=C2)NC(=O)N3)NC(=O)C4=CC=CN(C4=O)CC5=CC(=C(C=C5)F)F
# In short: (§1)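 A 30 min treatment with 10 μM compound was applied to crude K562 extract at 1 mg/mL protein in PBS pH 7.4 with 1 mM MgCl2. Heating for 3 min spanned 48°C-58°C, after which aliquots were pooled, adjusted to 0.5% NP-40 at 4°C and spun at 21,000xg for 90 min. TMTpro 16plex LC-MS/MS of the supernatant, with channel sums equalised, gave values recorded as log-two fold change in thermal stability against solvent controls, from duplicates.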
# [2] = compound: CC1=C(SC2=C1C(=N[C@H](C3=NN=C(N32)C)CC(=O)N)C4=CC=C(C=C4)Cl)C
# In short: as §1
# [3] = compound: CC1=C2C(=CC=C1)N=C(N(C2=O)C3=CC=CC=C3C)CN4C=NC5=C(N=CN=C54)N
# In short: as §1
# [4] = compound: Cc1sc2c(c1C)C(c1ccc(Cl)cc1)=N[C@@H](CC(=O)OC(C)(C)C)c1nnc(C)n1-2
# In short: as §1
# [5] = compound: c1ccc([C@@H]2C[C@H]2NC2CCNCC2)cc1
# In short: as §1
# Sequence of UniProt P04049 (P04049 whole entry, looked up): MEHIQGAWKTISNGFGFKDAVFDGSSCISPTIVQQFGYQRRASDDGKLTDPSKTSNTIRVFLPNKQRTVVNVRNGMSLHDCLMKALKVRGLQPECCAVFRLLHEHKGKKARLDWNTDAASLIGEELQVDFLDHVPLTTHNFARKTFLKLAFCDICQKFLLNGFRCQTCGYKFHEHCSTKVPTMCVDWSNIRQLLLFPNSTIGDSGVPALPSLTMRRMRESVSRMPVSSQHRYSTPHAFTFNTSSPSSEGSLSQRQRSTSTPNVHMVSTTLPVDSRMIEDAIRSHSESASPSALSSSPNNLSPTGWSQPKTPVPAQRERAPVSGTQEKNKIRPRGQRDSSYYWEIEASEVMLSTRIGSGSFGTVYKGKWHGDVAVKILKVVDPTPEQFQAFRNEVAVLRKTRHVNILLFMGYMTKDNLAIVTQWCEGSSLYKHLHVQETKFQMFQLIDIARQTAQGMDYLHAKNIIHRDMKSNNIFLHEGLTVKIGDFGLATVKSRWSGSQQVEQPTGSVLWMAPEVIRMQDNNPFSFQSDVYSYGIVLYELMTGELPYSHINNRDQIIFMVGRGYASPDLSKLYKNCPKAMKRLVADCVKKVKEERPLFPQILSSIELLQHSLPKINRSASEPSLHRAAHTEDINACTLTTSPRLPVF
# Sequence of UniProt Q15404 (Q15404 whole entry, looked up): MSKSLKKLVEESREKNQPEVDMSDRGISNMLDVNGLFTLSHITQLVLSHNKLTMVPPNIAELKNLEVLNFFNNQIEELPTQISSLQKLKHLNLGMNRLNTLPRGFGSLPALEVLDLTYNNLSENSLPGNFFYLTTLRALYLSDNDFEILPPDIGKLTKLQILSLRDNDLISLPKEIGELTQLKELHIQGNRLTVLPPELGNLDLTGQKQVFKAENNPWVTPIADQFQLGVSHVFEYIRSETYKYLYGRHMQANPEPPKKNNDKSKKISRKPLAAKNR
# Sequence of UniProt Q7L523 (Q7L523 whole entry, looked up): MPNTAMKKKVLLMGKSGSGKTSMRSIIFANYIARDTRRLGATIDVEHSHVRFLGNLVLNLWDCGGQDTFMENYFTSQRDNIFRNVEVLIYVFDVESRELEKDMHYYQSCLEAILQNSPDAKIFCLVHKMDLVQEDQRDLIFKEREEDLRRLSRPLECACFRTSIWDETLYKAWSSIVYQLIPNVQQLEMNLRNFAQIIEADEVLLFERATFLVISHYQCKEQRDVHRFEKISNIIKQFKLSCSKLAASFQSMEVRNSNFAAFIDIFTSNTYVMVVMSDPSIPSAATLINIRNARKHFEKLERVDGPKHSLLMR
# Sequence of UniProt P60059 (P60059 whole entry, looked up): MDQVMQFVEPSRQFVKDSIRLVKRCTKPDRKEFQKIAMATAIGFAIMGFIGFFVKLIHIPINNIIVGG
# Sequence of UniProt O60518 (O60518 whole entry, looked up): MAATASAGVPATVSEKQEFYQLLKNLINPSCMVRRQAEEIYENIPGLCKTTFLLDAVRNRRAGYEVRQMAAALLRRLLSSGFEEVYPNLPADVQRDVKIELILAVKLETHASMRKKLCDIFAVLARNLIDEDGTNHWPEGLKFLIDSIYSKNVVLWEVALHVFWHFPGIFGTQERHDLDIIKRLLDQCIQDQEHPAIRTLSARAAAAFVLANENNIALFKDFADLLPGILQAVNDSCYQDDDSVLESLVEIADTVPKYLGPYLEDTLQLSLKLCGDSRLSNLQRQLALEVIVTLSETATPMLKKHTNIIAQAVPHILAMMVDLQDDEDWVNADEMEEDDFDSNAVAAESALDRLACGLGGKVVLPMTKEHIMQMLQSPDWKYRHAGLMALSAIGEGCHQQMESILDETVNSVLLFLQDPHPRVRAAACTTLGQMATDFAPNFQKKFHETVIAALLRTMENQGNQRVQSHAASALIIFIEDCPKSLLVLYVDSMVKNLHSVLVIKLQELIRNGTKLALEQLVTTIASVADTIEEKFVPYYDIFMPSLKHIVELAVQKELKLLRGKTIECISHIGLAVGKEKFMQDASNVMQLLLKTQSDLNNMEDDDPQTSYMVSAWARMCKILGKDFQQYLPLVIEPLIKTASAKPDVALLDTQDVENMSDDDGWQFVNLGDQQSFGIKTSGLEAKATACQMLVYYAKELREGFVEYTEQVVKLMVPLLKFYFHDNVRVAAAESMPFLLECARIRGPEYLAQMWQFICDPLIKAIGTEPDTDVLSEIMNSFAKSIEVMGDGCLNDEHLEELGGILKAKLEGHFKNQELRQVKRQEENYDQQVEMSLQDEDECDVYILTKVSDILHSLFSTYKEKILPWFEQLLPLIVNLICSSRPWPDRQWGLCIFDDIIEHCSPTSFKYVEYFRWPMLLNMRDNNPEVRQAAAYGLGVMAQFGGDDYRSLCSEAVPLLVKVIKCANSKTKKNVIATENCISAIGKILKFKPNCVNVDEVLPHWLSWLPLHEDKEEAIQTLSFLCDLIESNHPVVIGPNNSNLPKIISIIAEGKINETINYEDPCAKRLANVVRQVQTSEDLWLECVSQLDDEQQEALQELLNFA
# Sequence of UniProt Q9BVS4 (Q9BVS4 whole entry, looked up): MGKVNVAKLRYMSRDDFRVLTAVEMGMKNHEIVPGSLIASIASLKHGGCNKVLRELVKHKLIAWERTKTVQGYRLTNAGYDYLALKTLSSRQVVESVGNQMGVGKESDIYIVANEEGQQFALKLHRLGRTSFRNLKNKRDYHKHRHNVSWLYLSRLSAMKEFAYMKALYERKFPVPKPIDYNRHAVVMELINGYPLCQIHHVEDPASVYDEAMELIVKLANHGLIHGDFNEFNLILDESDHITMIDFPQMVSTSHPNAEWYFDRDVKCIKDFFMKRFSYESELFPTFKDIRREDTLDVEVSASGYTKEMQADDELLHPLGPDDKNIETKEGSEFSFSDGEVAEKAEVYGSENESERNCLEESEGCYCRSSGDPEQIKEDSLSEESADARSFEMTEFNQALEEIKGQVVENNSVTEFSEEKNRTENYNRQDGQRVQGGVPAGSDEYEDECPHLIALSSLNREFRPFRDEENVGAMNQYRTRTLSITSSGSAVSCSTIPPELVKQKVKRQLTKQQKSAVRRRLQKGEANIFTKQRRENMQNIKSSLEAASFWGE
# Sequence of UniProt P78406 (P78406 whole entry, looked up): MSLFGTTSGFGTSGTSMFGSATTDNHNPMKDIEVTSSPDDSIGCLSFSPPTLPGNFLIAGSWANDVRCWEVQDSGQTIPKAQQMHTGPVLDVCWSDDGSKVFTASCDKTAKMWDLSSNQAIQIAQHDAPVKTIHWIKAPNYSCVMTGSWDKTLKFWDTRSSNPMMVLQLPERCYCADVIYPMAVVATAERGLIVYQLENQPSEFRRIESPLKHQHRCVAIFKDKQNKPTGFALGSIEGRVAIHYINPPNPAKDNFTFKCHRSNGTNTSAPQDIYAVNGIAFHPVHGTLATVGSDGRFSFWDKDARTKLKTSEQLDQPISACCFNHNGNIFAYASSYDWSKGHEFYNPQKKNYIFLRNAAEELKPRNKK
# Sequence of UniProt P53611 (P53611 whole entry, looked up): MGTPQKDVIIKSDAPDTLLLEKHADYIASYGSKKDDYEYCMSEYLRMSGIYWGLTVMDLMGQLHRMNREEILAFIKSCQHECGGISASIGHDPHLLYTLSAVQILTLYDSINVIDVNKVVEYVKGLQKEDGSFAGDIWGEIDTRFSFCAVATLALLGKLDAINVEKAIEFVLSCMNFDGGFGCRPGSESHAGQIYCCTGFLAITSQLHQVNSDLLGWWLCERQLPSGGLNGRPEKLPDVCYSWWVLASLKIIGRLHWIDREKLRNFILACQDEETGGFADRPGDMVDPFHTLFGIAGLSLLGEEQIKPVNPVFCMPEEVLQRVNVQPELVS
# Sequence of UniProt Q8NC42 (Q8NC42 whole entry, looked up): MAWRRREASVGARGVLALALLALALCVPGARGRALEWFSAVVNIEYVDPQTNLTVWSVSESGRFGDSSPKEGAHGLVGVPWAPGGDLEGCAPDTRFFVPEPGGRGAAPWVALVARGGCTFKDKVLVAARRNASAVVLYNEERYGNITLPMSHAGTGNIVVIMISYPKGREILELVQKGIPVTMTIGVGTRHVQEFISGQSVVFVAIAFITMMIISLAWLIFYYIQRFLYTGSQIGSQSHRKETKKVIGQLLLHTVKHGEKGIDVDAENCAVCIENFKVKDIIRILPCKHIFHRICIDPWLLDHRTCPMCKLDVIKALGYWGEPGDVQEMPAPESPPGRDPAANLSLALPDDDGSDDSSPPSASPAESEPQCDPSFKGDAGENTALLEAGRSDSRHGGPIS
# Sequence of UniProt Q9H0U4 (Q9H0U4 whole entry, looked up): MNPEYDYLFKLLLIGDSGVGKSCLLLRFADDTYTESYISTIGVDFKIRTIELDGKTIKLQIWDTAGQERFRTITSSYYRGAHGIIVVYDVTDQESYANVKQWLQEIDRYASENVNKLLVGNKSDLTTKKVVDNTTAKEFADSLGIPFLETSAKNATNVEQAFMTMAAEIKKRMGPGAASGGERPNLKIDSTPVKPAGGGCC
# Sequence of UniProt Q9UQR0 (Q9UQR0 whole entry, looked up): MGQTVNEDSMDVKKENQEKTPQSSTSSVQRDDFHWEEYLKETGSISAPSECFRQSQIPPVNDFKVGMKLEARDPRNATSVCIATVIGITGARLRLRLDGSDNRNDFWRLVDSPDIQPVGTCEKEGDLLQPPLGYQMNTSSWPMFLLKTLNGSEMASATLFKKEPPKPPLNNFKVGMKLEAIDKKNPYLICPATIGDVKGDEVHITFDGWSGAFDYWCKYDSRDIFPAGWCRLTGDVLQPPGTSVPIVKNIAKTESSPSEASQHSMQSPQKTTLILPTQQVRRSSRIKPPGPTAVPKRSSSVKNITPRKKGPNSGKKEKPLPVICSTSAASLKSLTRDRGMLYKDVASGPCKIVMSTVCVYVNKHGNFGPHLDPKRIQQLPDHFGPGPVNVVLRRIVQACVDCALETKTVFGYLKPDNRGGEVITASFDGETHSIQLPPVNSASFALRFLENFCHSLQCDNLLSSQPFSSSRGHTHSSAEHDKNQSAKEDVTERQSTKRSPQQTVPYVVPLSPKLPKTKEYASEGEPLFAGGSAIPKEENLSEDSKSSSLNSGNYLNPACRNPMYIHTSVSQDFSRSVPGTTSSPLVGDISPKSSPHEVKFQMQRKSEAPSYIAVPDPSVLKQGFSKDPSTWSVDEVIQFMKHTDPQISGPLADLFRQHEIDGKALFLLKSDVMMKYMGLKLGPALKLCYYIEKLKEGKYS
Target,log2 fold change [1],log2 fold change [2],log2 fold change [3],log2 fold change [4],log2 fold change [5]
RPL27 (UniProt P61353),0.034,0.031,0.003,0.008,0.101
RNF149 (UniProt Q8NC42),-0.015,0.022,-0.138,-0.081,0
RIPK1 (UniProt Q13546),-0.019,-0.015,-0.009,-0.04,-0.021
RAB3IL1 (UniProt Q8TBN0),0.047,0.008,0.02,0.007,0.039
SDHC (UniProt Q99643),-0.045,-0.016,0.035,-0.085,-0.09
SESN2 (UniProt P58004),-0.074,0.01,-0.025,-0.004,-0.01
RFC3 (UniProt P40938),-0.032,0.003,0.026,0.055,0.024
RARS (UniProt P54136),-0.014,0.038,0.024,0.028,0.091
RAB27A (UniProt P51159),0.052,0.028,-0.007,-0.013,0.181
RALA (UniProt P11233),-0.013,0.071,-0.008,-0.004,-0.225
RAD17 (UniProt O75943),-0.031,-0.077,0.047,-0.066,0.002
RNASEH2B (UniProt Q5TBB1),0.056,-0.008,-0.032,0.038,0.049
RSU1 (UniProt Q15404),0.056,0.004,-0.004,-0.017,0.157
RFC2 (UniProt P35250),-0.009,0.006,-0.008,0.043,-0.033
SCML2 (UniProt Q9UQR0),-0.036,0.062,-0.055,-0.032,0.02
RRAGA (UniProt Q7L523),0.024,-0.039,0.01,-0.045,-0.036
RPS6KA3 (UniProt P51812),-0.049,-0.031,-0.008,0.009,-0.061
RDH14 (UniProt Q9HBH5),0.123,-0.016,-0.076,0.102,-0.058
REEP5 (UniProt Q00765),0.007,0.009,0.028,0.022,-0.092
SBF1 isoform 4 (UniProt O95248),-0.08,0.001,-0.094,0.092,0.072
RELN (UniProt P78509),0.033,-0.007,0.025,-0.089,-0.036
RFWD3 (UniProt Q6PCD5),-0.058,0.132,0,-0.072,0.049
"RAPGEF2, A0A2R8YGD3",-0.043,0.021,-0.046,-0.003,-0.32 (active)
RAE1 (UniProt P78406),-0.022,-0.081,-0.005,0.07,-0.022
RINT1 (UniProt Q6NUQ1),-0.021,-0.008,0.019,-0.008,0.026
SEC13 isoform 3 (UniProt P55735),0.022,-0.013,-0.001,-0.029,0.191
RHAG (UniProt Q02094),0.033,-0.076,0.145,-0.066,-0.143

Target,log2 fold change [1],log2 fold change [2],log2 fold change [3],log2 fold change [4],log2 fold change [5]
RABL3 (UniProt Q5HYI8),-0.044,-0.021,0.004,0.017,0.03
RANBP6 (UniProt O60518),0.013,-0.047,0.046,0.074,0.005
RCOR1 (UniProt Q9UKL0),-0.034,0.03,-0.003,-0.023,0.494 (active)
SERPINI1 (UniProt Q99574),0.067,-0.033,0.031,-0.011,-0.021
RTTN (UniProt Q86VV8),0.089,-0.033,-0.289,0.046,0.024
RABGGTB (UniProt P53611),-0.102,-0.01,0.005,-0.048,-0.017
RNPS1 (UniProt Q15287),0.014,-0.003,0.06,0.036,0.016
RPL28 (UniProt P46779),0.042,-0.02,0.001,-0.008,0.041
RIC1 (UniProt Q4ADV7),-0.086,0.186,0,0.081,0.138
RAF1 isoform 2 (UniProt P04049),0.024,0.035,-0.104,-0.017,0.013
RETSAT (UniProt Q6NUM9),0.103,-0.037,0.148,-0.145,-0.015
REL isoform 2 (UniProt Q04864),0.017,0,-0.003,0.031,0.03
RAB1B (UniProt Q9H0U4),-0.015,0.021,0.056,0.013,-0.17
R3HCC1 (UniProt Q9Y3T6),0.014,0.015,0.006,-0.014,-0.047
RDH10 (UniProt Q8IZV5),0.147,0.018,0.006,-0.051,-0.06
RANBP2 (UniProt P49792),-0.019,-0.009,0.002,0.003,0.02
RIOK2 (UniProt Q9BVS4),0.002,-0.018,0.009,-0.023,-0.022
SEH1L isoform 1 (UniProt Q96EE3),0.016,0.031,-0.045,-0.041,-0.028
RPN2 (UniProt P04844),-0.001,-0.01,0.01,-0.008,-0.009
SAR1A (UniProt Q9NR31),0.066,0.038,0.005,-0.116,-0.009
SEC61G (UniProt P60059),0.269,-0.063,-0.016,-0.065,-0.225
RAC2 (UniProt P15153),-0.116,0.043,-0.032,0.067,0.028
RNF181 (UniProt Q9P0P0),0.03,-0.145,-0.031,0.022,0.066
SCO1 (UniProt O75880),-0.021,0.017,0,0.136,-0.027
RIOK3 (UniProt O14730),0.002,0.052,0.053,-0.007,0.016
RPLP0P6 (UniProt Q8NHW5),0.052,-0.038,-0.002,-0.026,-0.027
